PLK1 PBD inh – PLK1 (human) polo-box domain binding inhibition; P53350; Plk1 PBD binding of FITC phosphopeptide, fluorescence polarization; Potency, µM, for the others: max response, negative = inhibition, usual class: inhibitors; 360,000 compounds, 2.8% hits; AID 720504; also: series mostly up to about 57 µM; nearly all actives have a fitted effect of over 65% in size
Target sequence (P53350 whole entry, looked up, the tested form may be a part): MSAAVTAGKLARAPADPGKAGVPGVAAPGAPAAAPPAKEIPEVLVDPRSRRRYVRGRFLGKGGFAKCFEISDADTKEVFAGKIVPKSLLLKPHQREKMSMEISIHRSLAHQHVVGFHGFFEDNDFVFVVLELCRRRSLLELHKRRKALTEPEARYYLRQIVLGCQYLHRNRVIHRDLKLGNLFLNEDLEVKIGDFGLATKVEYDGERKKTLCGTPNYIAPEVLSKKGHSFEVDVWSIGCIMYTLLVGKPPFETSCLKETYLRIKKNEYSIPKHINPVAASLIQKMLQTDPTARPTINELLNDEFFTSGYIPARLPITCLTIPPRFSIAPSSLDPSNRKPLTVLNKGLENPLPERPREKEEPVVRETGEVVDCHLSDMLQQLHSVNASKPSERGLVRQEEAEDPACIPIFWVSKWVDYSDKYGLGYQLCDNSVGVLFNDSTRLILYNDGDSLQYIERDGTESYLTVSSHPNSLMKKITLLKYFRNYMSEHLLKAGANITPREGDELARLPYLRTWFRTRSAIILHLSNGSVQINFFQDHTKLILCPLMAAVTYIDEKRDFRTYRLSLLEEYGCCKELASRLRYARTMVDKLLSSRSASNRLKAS
ALOX12 inh – ALOX12 (human) lipoxygenase inhibition | purified 12hLO, xylenol orange hydroperoxide absorbance | Potency, µM (series often up to 108 µM), for inactives: at the highest dose activity change, negative = inhibition, usual class: inhibitors | 580,000 compounds, 1.1% hits | AID 1671190
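Purified human 12hLO at 150 nM in 25 mM Hepes, 0.01% Triton X-100, pH 7.0, preincubated 15 min at room temperature with compound. Reaction started with 40 uM arachidonic acid, 30 min at room temperature. Hydroperoxide measured by Fe-xylenol orange, 573/405 nm absorbance ratio.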
VDR inhibitor – blocks the human vitamin D receptor; Potency, µM, inactives show max response, negative = inhibition, most hits filed as inhibitors; 400,000 compounds, 0.93% hits; VDR-SRC2-3 peptide fluorescence polarization, 2 h; AID 504847
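Signal is fluorescence polarization, reporting how far test compounds block the interaction of VDR with the SRC2-3 coregulator peptide after a 2 h room-temperature incubation.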
Sfp PPTase inh – inhibitors of Bacillus subtilis Sfp phosphopantetheinyl transferase; Biochemical Sfp PPTase activity, qHTS; Potency, µM, without a hit: largest response in the series, negative = inhibition, hits mostly inhibitors; 310,000 compounds, 3.5% hits;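 also: the enzyme is Sfp with the accession as filed and its product quenches rhodamine fluorescence; 0% = enzyme reaction without inhibitor and -100% = no enzyme wells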
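With Hepes-Na pH 7.6 buffer containing 10 mM MgCl2, Sfp (15 nM) modified BHQ-2-YbbR (12.5 uM) using rhodamine-CoA (5 uM). Two reads 30 minutes apart at 525/598 nm yielded each well's rate.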
TbPYK confirm – Trypanosoma brucei pyruvate kinase inhibition, cherry-pick confirmation; shares compounds with PLK1 PBD inh; recombinant TbPYK, Kinase-Glo ATP luminescence; Potency, µM (doses to about 76.9 µM), without a hit: at the highest dose activity change, negative = inhibition, usual class: inhibitors; 890 compounds, 67% hits; also: nearly all actives have a fitted effect of over 70% in size
TbPYK orthogonal – inhibits T. brucei pyruvate kinase in orthogonal ADP-Glo assay | shares compounds with PLK1 PBD inh | recombinant TbPYK, ADP-Glo luminescence, 60 min | Potency, µM (highest dose often 76.9 µM), for the others: at the highest dose activity change, negative = inhibition, usual class: inhibitors | 890 compounds, 62% hits; also: nearly all actives have a fitted effect of over 75% in size
An asterisk follows results filed as active; ? = inconclusive; . = no result given; [ ] = another dose, or the depositor's remark. The list is not random: actives were taken first. Their share in the collection is about 4.2%. Calls follow the shape of the dose curve; as a rule, active = well fitted curve in the direction sought with a large enough effect; inconclusive = small, poorly fitted or top-dose-only effect, or another doubt; inactive = no such curve, though single readings can be large; an effect the other way counts as inactive or inconclusive. Unless noted, % is scaled to controls: 0 for no effect and ±100 for the full control effect; potency is read from the fitted curve at half-maximal effect.

SMILES	PLK1 PBD inh	ALOX12 inh	VDR inhibitor	Sfp PPTase inh	TbPYK confirm	TbPYK orthogonal
O=c1c2ccccc2[se]n1-c1ccccc1	3µM*	?	7.1µM*	0.79µM*	8.9µM*	6.3µM*
Cc1ccsc1/C=C1\C(=O)NC(=S)N(C)C1=O	3µM*	?	?	20µM*	11µM*	18µM*
CC(N=Cc1c(O)[nH]c(=O)[nH]c1=O)c1ccccc1 (configuration not stated)	-14%	-8%	-9%	9%	.	.
COC(=O)[C@H]1C[C@H]2CC[C@H](O)C[C@H]2N1CC1CC1	.	.	.	12%	.	.
C=CCN(C)C[C@H]1CN2CC[C@H]1C[C@@H]2CNC(=O)Nc1ccsc1	.	23%[176 µM]	.	.	.	.
NP(=O)(OCCCc1ccccc1)Oc1ccccc1 (configuration not stated)	-1%	0%	-18%	6%	.	.
Cc1nnc2n1-c1sc(CCc3ccc(CC(C)C)cc3)cc1C(c1ccccc1Cl)=NC2C (configuration not stated)	.	-3%[22.9 µM]	.	.	.	.
C[N+]12CCC(CC1)C(=C(c1ccccc1)c1ccccc1)C2	-16%	35µM*	-1%	-10%	25µM*	40µM*
CCN1CCN(c2ccc([N+](=O)[O-])cc2C=C2C(=O)NC(=O)NC2=O)CC1	11µM*	?	?	45µM*	20µM*	?
C=CC1CN2CCC1CC2C(OC(C)=O)c1ccnc2ccc(OC)cc12 (configuration not stated)	2%	84%	9%	17%	.	.
O=C(Nc1ccccc1)N1CCC2(CC1)OCCO2	-14%	-1%	-5%	13%	.	.
NC1CCc2cc(O)c(O)cc2C1 (configuration not stated)	1%	?	-7%	40µM*	-95%	28µM*
Cc1ccc(N2C(=O)NC(=O)/C(=C/c3ccc(-c4ccc(C(=O)O)c(Cl)c4)o3)C2=O)cc1	1.3µM*	-24%	?	32µM*	7.1µM*	14µM*
CCN(CC)c1nc2c(C)cccn2c(=O)c1C=C1C(=O)NC(=O)NC1=O	-16%	?	9%	2%	.	.
CCOP(=S)(OCC)Oc1cc(C)nc(N(CC)CC)n1	.	.	?	-20%	.	.
COc1ccc(OC)c(N2C(=O)NC(=O)/C(=C/c3ccc([N+](=O)[O-])s3)C2=O)c1	4.7µM*	40µM*	?	10µM*	4.5µM*	7.1µM*
CN1C(=O)C(C2CCCCC2)C(=O)N(C)C1=O	0%	0%	-11%	.	.	.
CCN(CC)c1ccc(C=C2C(=O)NC(=S)NC2=O)cc1	2.7µM*	?	?	3.2µM*	16µM*	14µM*
COc1ccc(-c2cn(C[C@H]3CC4CCN3C[C@@H]4C(=O)N3CCCC3)nn2)cc1 (some centres not stated)	.	5%[176 µM]	.	.	.	.
O=C(O)CCn1cc(C=C2C(=O)NC(=O)NC2=O)c(-c2cc3ccccc3oc2=O)n1	15µM*	-22%	-9%	40µM*	11µM*	32µM*
N#Cc1ccc(C(=O)Nc2ccc(Cl)cc2C(=O)c2ccccc2F)cc1	.	-41%	.	.	.	.
Cc1cc(C)nc(N2CC3CCC(C2)N3CC(F)(F)F)c1	.	4%[6.33 µM]	.	.	.	.
CC(C)C[C@H]1C(=O)N2CCC[C@@H]2[C@]2(O)O[C@](NC(=O)[C@H]3C=C4c5cccc6[nH]c(Br)c(c56)C[C@H]4N(C)C3)(C(C)C)C(=O)N12	.	.	-13%	-11%	.	.
CCOP(=O)(C1=C(O)C(=O)C(C(C)(C)C)=CC1=O)c1ccccc1 (configuration not stated)	?	-125%	?	40µM*	?	?
CCOC(=O)[C@]12Cc3ccccc3[C@H]1N(C(C)C)C(=O)c1ccccc12	?	?	.	.	22µM*	32µM*
SMILES	PLK1 PBD inh	ALOX12 inh	VDR inhibitor	Sfp PPTase inh	TbPYK confirm	TbPYK orthogonal
CC1(C)C(C(=O)N2C[C@@H](C(=O)O)C[C@@H](C(=O)NCc3ccncc3)C2)C1(C)C	.	-2%	.	.	.	.
COc1ccc2c(c1)C1(CCN(C(=O)c3ccc(C)cc3)C1)C(=O)N2 (configuration not stated)	.	18%	.	.	.	.
O=[N+]([O-])c1ccc(N2CCCC2)c2ncccc12	-10%	-16%	0%	11%	.	.
COc1cc(N2CCOCC2)ccc1/C=C1\C(=O)NC(=O)N(Cc2cccs2)C1=O	?	-28%	-22%	1%	.	.
C=CC[N+]1(C)CC[C@]23c4c5ccc(O)c4O[C@H]2C(=O)CC[C@@]3(O)[C@H]1C5 (some centres not stated)	-24%	?	-6%	.	.	.
CN1C(=O)/C(=C\c2ccc(N3CCCCC3)o2)C(=O)NC1=S	68%	13%	-1%	-14%	.	.
CN(C)c1ccc(/C=C/C=C2/C(=O)NC(=O)N(c3ccccc3)C2=O)cc1	?	167%	36%	45µM*	25µM*	7%
Cc1ccc(N2C(=O)NC(=O)/C(=C\c3ccoc3)C2=O)cc1	?	?	-9%	?	?	?
O=C1CC=C2C3CC4N(CCC45c4cc(O)c(O)cc4N1C25)CC3=CCBr (configuration not stated)	5.3µM*	?	10%	.	7.9µM*	13µM*
O=[N+]([O-])c1ccc(Nc2ccccc2)cc1	-12%	-26%	-20%	-2%	.	.
CCn1c(C)cc(/C=C2\C(=O)NC(=O)N(c3ccccc3C)C2=O)c1C	-10%	-15%	6%	10%	.	.
Cc1ccc2c(c1)=NC(=O)/C(=C/c1c(O)[nH]c(=O)[nH]c1=O)C=2	15µM*	?	79µM*	35µM*	25µM*	22µM*
CSc1ncc(/C=C2/C(=O)NC(=O)N(C)C2=O)cn1	11µM*	?	?	-95%	?	?
O=C1NC(=S)N(C2CC2)C(=O)/C1=C/c1ccc2c(c1)CCN2CCCCl	1.5µM*	?	-17%	20µM*	6.3µM*	?
COc1cc(O)c(C(=O)O)c(-c2cc(O)c(O)cc2C)c1	?	3.2µM*	-21%	2%	2µM*	10µM*
COc1cccc(C(c2nnnn2C2CCCCC2)N2CCC3(CC2)C(=O)NCN3c2ccccc2)c1OC (configuration not stated)	1%	12%	.	.	.	.
CCN1C(=O)/C(=C/c2ccc3c(c2)CCN3CCCCl)C(=O)NC1=S	1.5µM*	?	-5%	45µM*	?	?
O=C1NC(=O)C(=Cc2c(Cl)cccc2Cl)C(=O)N1	4.7µM*	?	?	.	25µM*	35µM*
O=C1NC(=O)C(=Cc2cn(CCOc3ccc4c(c3)OCO4)c3ccccc23)C(=O)N1	0%	.	3%	-14%	.	.
COc1ccc(/C=C2\C(=O)NC(=S)N(C)C2=O)cc1C	1.2µM*	?	45µM*	18µM*	?	?
O=C1NC(=O)C(=Cc2coc3ccc(O)cc3c2=O)C(=O)N1	27µM*	?	?	13µM*	14µM*	?
Cc1cc(N2CCCCC2)ccc1C=C1C(=O)N(C)C(=S)N(C)C1=O	3.4µM*	?	?	-92%	20µM*	?
CCCCCCn1c(O)c(C=Nc2ccccc2N2CCOCC2)c(=O)[nH]c1=S	13%	188%	-19%	11%	.	.
